# PLK1 PBD inh: inhibitors of human PLK1 polo-box domain binding | actives 2.8% (n = 360,000) | Potency, µM, without a hit: max response, negative = inhibition, actives largely listed as inhibitors | P53350 | AID 720504 | Plk1 PBD binding of FITC phosphopeptide, fluorescence polarization; note: potency is the fitted concentration of half-maximal effect; series mostly up to about 57 µM; % is set by controls: 0 for no effect and ±100 for the full control effect; nearly all actives have a fitted effect of over 65% in size
# Rango release inh: inhibition of RanGTP-driven Rango-importin beta dissociation | O95149+P62826 | Biochemical FRET Rango-importin beta, RanGTP-induced dissociation | Potency, µM (titrated, usually from 46.1 µM), for the others: top-dose activity change, negative = inhibition | actives 0.071% (n = 340,000) | AID 540253; calls by dose curve; note: potency is the fitted concentration of half-maximal effect; % of control where 0% means no effect; nearly all actives have a fitted effect of over 45% in size
#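 Two FRET readings bracket the reaction: one 5 min after compound meets Rango–importin beta, another 45 min after RanGTP-RCC1 (0.6 uM Ran, 0.2 uM RCC1, 2 mM GTP) is added. Only the second defines inhibition.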
# GCN5L2 inh: blocks human GCN5L2 histone acetyltransferase. Q92830. GCN5L2 HAT assay, ThioGlo1 CoA-SH fluorescence. Potency, µM (series often up to 58.9 µM), for the others: top-dose activity change, negative = inhibition, hits mostly inhibitors. actives 0.21% (n = 390,000); note: potency is the fitted concentration of half-maximal effect; % is set by controls: 0 for no effect and ±100 for the full control effect
#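 Compounds, pin-transferred from DMSO stocks, meet 20nM GCN5L2 for 15 min before the reaction begins with H3(1-25) peptide (75uM) and acetyl-CoA (70uM). Thiol-reactive ThioGlo1 reports CoA release over 20 min at room temperature.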
# VDR inh: vitamin D3 receptor (human) inhibition. P11473. Potency, µM, inactives show max response, negative = inhibition, usual class: inhibitors. VDR-SRC2-3 peptide fluorescence polarization, 2 h. actives 0.93% (n = 400,000); note: potency is the fitted concentration of half-maximal effect; % is set by controls: 0 for no effect and ±100 for the full control effect
#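 Signal is fluorescence polarization, reporting how far test compounds block the interaction of VDR with the SRC2-3 coregulator peptide after a 2 h room-temperature incubation.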
# PI5P4Ka inh: inhibitors of human PI5P4K alpha. max response, %. P48426. AID 652105. PI5P4Kalpha enzyme, ADP-Glo luminescence, 60 min; hits give low values. actives 1.2% (n = 330,000); active = max response of -50% or lower; inconclusive = between -30% and -50%; inactive = -30% or higher; note: value at the top dose of about 77 µM; % is set by controls: 0 for no effect and ±100 for the full control effect
# Target sequence (P48426 whole entry, looked up): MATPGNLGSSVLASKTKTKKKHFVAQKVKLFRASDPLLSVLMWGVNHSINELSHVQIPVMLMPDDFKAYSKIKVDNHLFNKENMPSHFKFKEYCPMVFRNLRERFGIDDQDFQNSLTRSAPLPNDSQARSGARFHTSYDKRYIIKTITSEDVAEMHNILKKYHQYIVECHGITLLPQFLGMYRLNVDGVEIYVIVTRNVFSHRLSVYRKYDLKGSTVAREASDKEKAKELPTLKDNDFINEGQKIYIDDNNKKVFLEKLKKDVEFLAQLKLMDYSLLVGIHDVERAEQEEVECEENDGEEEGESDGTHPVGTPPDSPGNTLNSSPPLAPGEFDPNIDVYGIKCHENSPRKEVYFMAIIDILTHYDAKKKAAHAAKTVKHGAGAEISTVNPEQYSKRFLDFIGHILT
#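 PI5P4Kalpha ADP-Glo assay; 5 microM ATP final; 60 min RT reaction; HEPES pH 7.4/EGTA/CHAPS, 5% DMSO; controls lacking substrate or enzyme; luminescent end-point.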
# Rango complex inh: inhibitors of Rango-importin beta complex formation. Q14974. Rango CFP/YFP FRET sensor + importin beta, 45 min. Potency, µM (series often up to 92.2 µM), for inactives: at the highest dose inhibition of complex formation. actives 0.031% (n = 340,000). AID 540263; calls by dose curve;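 note: potency is the fitted concentration of half-maximal effect; 0% = DMSO wells and 100% = buffer wells lacking importin beta; nearly all actives have a fitted effect of over 15% in size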
#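 FRET biosensor Rango (snurportin 1 IBB between N-terminal EYFP and C-terminal Cerulean), 50 nM in PBS/1 mM DTT/0.02% Tween-20/0.1% BSA, preincubated 5 min RT with compound; 0.125 microM importin beta added, 45 min RT, CFP/YFP FRET ratio read.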
# Numbers without * were called inactive; ? = inconclusive; . = no result shown. Compounds with a hit are over-represented: about 3.6% of the library has one in this group of screens. Unless noted, calls come from the whole dose curve; as a rule, active = well fitted curve in the direction sought with a large enough effect; inconclusive = small, poorly fitted or top-dose-only effect, or another doubt; inactive = no such curve, though single readings can be large; an effect the other way counts as inactive or inconclusive.
SMILES,PLK1 PBD inh,Rango release inh,GCN5L2 inh,VDR inh,PI5P4Ka inh,Rango complex inh
COC(=O)[C@H](CCSC)NC(=O)c1cccnc1SC,-1.6%,2.6%,-2.4%,-14.9%,0.5,-3.2%
CC(C)(C)c1cc(-c2n[nH]c(=S)n2-c2ccc(Cl)cc2)n[nH]1,29.9µM*,18.3%,-1.5%,?,-13.4,-1.1%
NC(=O)CC(O)c1cccc(Cl)c1 (stereo not drawn),26.7µM*,-3.8%,-1.6%,-10.3%,4.9,-0.2%
COc1cc(C(C[N+](=O)[O-])c2c(N)n(C)c(=O)n(C)c2=O)ccc1O (stereo not drawn),-5.0%,-0.6%,-4.2%,?,-3.2,3.6%
CC(=O)O[C@@H]1CC[C@@]2(C)[C@H](C1)[C@H](OC(C)=O)C[C@@H]1[C@@H]2C[C@H]2[C@@H]3CN4C[C@H](C)CC[C@H]4[C@H](C)[C@H]3CC[C@@]12O,.,.,-6.0%,10.5%,.,.
O=C(O)c1ccc2c(c1)N(Cc1ccccc1)C(=O)c1ccccc1S2=O (stereo not drawn),26.7µM*,24.5%,-0.4%,-28.5%,-20.6,-0.1%
Cc1cccc(OCC(=O)Nc2nc(-c3ccncc3)cs2)c1,4.1%,5.0%,-1.4%,-6.5%,0.5,4.7%
O=C(c1ccco1)N1CCN(S(=O)(=O)c2ccc([N+](=O)[O-])cc2)CC1,3.6%,-7.4%,-9.7%,-12.9%,-0.5,6.3%
CN(C)C(=S)Nc1ccc2c(c1)OCO2,6.7µM*,-7.7%,-9.1%,-7.5%,-15.1,3.1%
COc1ccc(CNC(=O)Cc2c(C)c3c(cc(C)c4c(C)coc43)oc2=O)cc1,.,.,2.2%,7.3%,.,.
CN(C)C(=O)c1ccc(N=Nc2c(O)c3ccccc3[nH]c2=O)cc1,-11.1%,7.7%,.,-7.0%,-75.9*,-5.3%
CCc1nnc(NC(=O)C2CCCO2)s1 (stereo not drawn),-11.1%,2.4%,-6.4%,14.0%,1.9,0.3%
Cc1ccccc1C(=O)Oc1cc(N)n(S(C)(=O)=O)n1,-22.5%,7.9%,-2.9%,2.6%,-2.0,2.1%
O=C(/C(=C/c1ccccc1)n1cncn1)c1ccc(Cl)cc1Cl,18.9µM*,?,3.3%,20µM*,6.1,-1.0%
CC(C)(C)NC(=S)N/N=C/c1cc(Br)c(O)c(Br)c1,?,0.1%,-5.4%,-10.8%,-90.6*,-1.0%
O=C(O)Cc1sc(Nc2ccccc2)nc1-c1ccc(Cl)cc1,21.2µM*,-19.9%,-13.2%,3.6%,-8.8,-2.0%
c1ccc(CNc2ccnc(-c3ccoc3)n2)cc1,.,.,-4.4%,79.4µM*,.,.
CC(C)C[C@H](N)c1nnc(S(=O)(=O)Cc2cccc(F)c2)o1,?,-1.5%,1.1%,17.8µM*,.,-2.9%
CC(=O)c1ccc(OCc2cn(CC(=O)c3ccc(O)cc3)nn2)c(C)c1,-5.9%,.,.,.,-3.6,.
CC1Sc2ccc(C(=O)NCc3ccccn3)cc2NC1=O (stereo not drawn),16.8µM*,-0.5%,-15.6%,79.4µM*,-25.4,1.6%
CN1CCN(c2oc(/C=C/c3ccc(F)cc3)nc2C#N)CC1,.,.,-6.0%,12.1%,.,.
O=C(NCc1cccnc1)/C(=C/c1ccc(-c2cccc(Cl)c2)o1)S(=O)(=O)c1ccccc1,-17.9%,-6.0%,1.8%,?,5.1,1.3%
CC(C)(C)OC(=O)[C@H](Cc1ccccc1)NC(=O)c1nc[nH]c1C(=O)N1CCN(c2ccccc2)CC1,21.2µM*,6.2%,-8.9%,?,-0.8,1.2%
CCN(CC)c1ccc2cc(C(C)=O)c(=O)oc2c1,52.2%,?,-6.5%,12.4%,0.3,?
COc1ccc(-c2cc3ccc(O)c(CN4CCC(C)CC4)c3oc2=O)cc1,.,.,28.2µM*,-4.4%,.,.
CCC(Cc1ccccc1)NC(=O)c1csc2c1CCCCC2 (stereo not drawn),.,.,0.7%,-15.9%,.,.
CC(=O)Nc1ccc(SCC(=O)N(C)CC(=O)Nc2ccccc2Cl)cc1,7.52µM*,0.9%,-5.0%,79.4µM*,-6.8,-4.0%
COc1ccc(Cl)cc1NC(=O)c1cc(S(=O)(=O)N2CCc3ccccc32)cn1C,.,.,-2.8%,6.5%,.,.
O=C(N/N=C/c1ccc([N+](=O)[O-])o1)c1cc2c(ccc3ccccc32)o1,15µM*,-16.5%,-14.6%,-11.2%,-23.5,-3.9%
